Measured values as given in PubChem BioAssay (NCATS).
Values joined by “and” are separate entries in the source; they are usually repeats but may differ in a detail not shown here. Identical values can stand only once. Records with an inconclusive call do not appear. Active and inactive are the calls of the source. Unless noted, calls follow the shape of the dose curve; as a rule, active = well fitted curve in the direction sought with a large enough effect; inconclusive = small, poorly fitted or top-dose-only effect, or another doubt; inactive = no such curve, though single readings can be large; an effect the other way counts as inactive or inconclusive.

Columns and labels:
[1] = Cell Viability - LYMP2-002 (AID 977);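 also: series mostly up to about 92 µM; compound exposure lasted 24 h at 37 °C; plate controls were DMSO only for no effect and 92 µM tetraoctylammonium bromide for full effect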
Summary of the method: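 Cytotoxicity is scored as concentration-dependent loss of cellular ATP in a human lymphoblastoid line after 24 hr compound treatment at 37 C. AC50 is obtained by modelling concentration-response data with the Hill equation.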

[2] = Cell Viability - LYMP2-006 (AID 978);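 also: series mostly up to about 92 µM; cells exposed to compound for 24 hours; % is scaled to controls: 0 for no effect and ±100 for the full control effect; nearly all actives have a fitted effect of over 60% in size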
Summary of the method: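 Human lymphoblastoid cells (LYMP2-006), 2500/well in complete medium, were treated with compound for 24 hr at 37 C. Cellular ATP was read by CellTiter-Glo luminescence after 30 min, and AC50 values came from Hill-equation fits of concentration-response data.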

[3] = Cell Viability - LYMP2-007 (AID 979);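 also: cells exposed to compound for 24 h before reading; 0% = DMSO only and the negative end = 92 µM tetraoctylammonium bromide; nearly all actives have a fitted effect of over 60% in size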
Summary of the method: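 Acute toxicity is scored as a concentration-dependent fall in intracellular ATP in human lymphoblastoid cells treated 24 hr at 37 C, measured by luciferase luminescence; Hill-equation modelling yields AC50.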

[4] = Cell Viability - LYMP2-010 (AID 981);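 also: cells exposed to compound for 24 hours at 37 °C; % is scaled to controls: 0 for no effect and ±100 for the full control effect; nearly all actives have a fitted effect of over 55% in size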
Summary of the method: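 Acute toxicity is scored as a concentration-dependent loss of cellular ATP in human lymphoblastoid cells after 24 hr compound exposure in complete medium. Tetraoctylammonium bromide is the positive control.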

[5] = Cell Viability - LYMP2-012 (AID 982);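 also: cellular ATP by luciferase luminescence where a drop means cytotoxicity; cells exposed to compound for one day before reading; 0% = DMSO only and full loss = 92 µM tetraoctylammonium bromide; nearly all actives have a fitted effect of over 55% in size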
[6] = Cell Viability - LYMP2-014 (AID 983);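 also: series mostly up to about 92 µM; cells exposed to compound for 24 h at 37 °C; plate controls were DMSO only for no effect and 92 µM tetraoctylammonium bromide for full effect; nearly all actives have a fitted effect of over 50% in size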
Summary of the method: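 Decrease in intracellular ATP after 24 hr treatment at 37 C, measured by luciferase luminescence, indicated cytotoxicity. Concentration-response data were fitted with the standard Hill equation to give AC50.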

[7] = Cell Viability - LYMP2-018 (AID 985);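 also: compound exposure lasted 24 hr at 37 °C; plate controls were DMSO only for no effect and tetraoctylammonium bromide at 92 µM for full effect; nearly all actives have a fitted effect of over 50% in size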
Summary of the method: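 Acute cytotoxicity is scored as a concentration-dependent drop in intracellular ATP after 24 hr exposure of the lymphoblastoid line in complete culture medium, measured by luciferase luminescence. Potency is expressed as AC50 from Hill modelling.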

[8] = Cell Viability - LYMP2-020 (AID 986);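 also: series mostly up to about 92 µM; cells exposed to compound for 24 h at 37 °C; plate controls were DMSO only for no effect and tetraoctylammonium bromide at 92 µM for full effect; nearly all actives have a fitted effect of over 55% in size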
Summary of the method: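 Acute cytotoxicity in a human lymphoblastoid line is scored as a concentration-dependent fall in cellular ATP after 24 hr at 37 C in complete medium. The positive control is tetraoctylammonium bromide, and potency is given as Hill-fit AC50.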

[9] = Cell Viability - LYMP2-024 (AID 988);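 also: plate controls were DMSO only for no effect and 92 µM tetraoctylammonium bromide for full effect; nearly all actives have a fitted effect of over 60% in size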
Summary of the method: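 Acute toxicity is measured as concentration-dependent loss of intracellular ATP in a human lymphoblastoid line treated 24 hours at 37 C. Luciferase luminescence quantifies ATP; AC50 values come from standard Hill-equation modelling.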

[10] = Cell Viability - LYMP2-026 (AID 989);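 also: cells exposed to compound for 24 h at 37 °C; % is scaled to controls: 0 for no effect and ±100 for the full control effect; nearly all actives have a fitted effect of over 50% in size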
Summary of the method: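 Concentration-dependent loss of intracellular ATP in human lymphoblastoid cells after 24 hr at 37 C, quantified by luciferase luminescence. AC50 derived from standard Hill equation.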

[11] = Cell Viability - LYMP1-002 - Assay at 24 hr (AID 993); also: % is scaled to controls: 0 for no effect and ±100 for the full control effect
Summary of the method: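 qHTS, LYMP1-002 lymphoblastoid, 24 h cpd, 37 C, CellTiter-Glo ATP luminescence; AC50 via Hill eq.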

[12] = Cell Viability - LYMP1-002 - Assay at 40 hr (AID 994);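 also: 0% = DMSO only and full inhibition = 92 µM tetraoctylammonium bromide; nearly all actives have a fitted effect of over 60% in size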
Summary of the method: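 Viability in the human lymphoblastoid line was measured as intracellular ATP via CellTiter-Glo after 40 hr compound exposure. Tetraoctylammonium bromide served as positive control.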

[13] = qHTS Assay for Identification of Small Molecule Inducers of Hypoxia Response (AID 2120; active = well fitted curve in the direction sought with a large enough effect in the signal ratio, with a control signal flat, not every such curve was filed as active; the % refers to the signal ratio; also: 0% is about no effect)
Summary of the method: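 Induction of beta-lactamase reporter activity was measured in CellSensor HRE-bla ME-180 cells after 17 h compound treatment at 37 degrees C, using CCF4 substrate and the 460nm/530nm emission ratio to derive AC50 values.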

[14] = target: Estrogen receptor (Homo sapiens) (UniProt P03372); assay: qHTS assay for small molecule antagonists of estrogen receptor alpha signaling (AID 588513; active = well fitted curve in the direction sought with a large enough effect in the signal ratio, with a control signal flat, not every such curve was filed as active; the % refers to the signal ratio; also: % is scaled to controls: 0 for no effect and ±100 for the full control effect)
Summary of the method: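 ER-alpha-UAS-bla GripTite HEK 293 cells in 2% charcoal/dextran-treated FBS medium; compounds titrated (1:2, duplicate), then stimulated with 0.5 nM 17-beta-estradiol for 18 h at 37C. CCF4 beta-lactamase fluorescence; Hill-fit IC50 and efficacy.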

[15] = target: Bile acid receptor (Homo sapiens) (UniProt Q96RI1); assay: qHTS assay for small molecule antagonists of farnesoid X receptor signaling (AID 588526; calls by dose curve; also: % is scaled to controls: 0 for no effect and ±100 for the full control effect)
Summary of the method: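 Beta-lactamase reporter antagonist mode: HEK293T FXR-UAS-bla cells, titrated compound, CDCA stimulation, 16 h 37 C, CCF4 dye 2 h RT. Data normalized to CDCA 50 uM and DMSO; Hill-fit IC50.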

[16] = target: Bile acid receptor (Homo sapiens) (UniProt Q96RI1); assay: qHTS assay for small molecule agonists of farnesoid X receptor signaling (AID 588527; calls by dose curve;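 also: series mostly up to about 77 µM; 0% = vehicle basal and 100% = reference agonist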); settings: HEK293T FXR-UAS-bla, beta-lactamase ratio, 16 h; activation: stronger effect = higher value
Summary of the method: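 Quantitative HTS used FXR-UAS-bla HEK293T cells with 16 h compound incubation at 37 C. EC50 values came from concentration-response curves normalized to chenodeoxycholic acid.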

[17] = target: Glucocorticoid receptor (Homo sapiens) (UniProt P04150); assay: qHTS assay for small molecule agonists of glucocorticoid receptor signaling (AID 588532; active = well fitted curve in the direction sought with a large enough effect in the signal ratio, with a control signal flat; the % refers to the signal ratio;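 also: 100% = dexamethasone at 0.1 µM and 0% = DMSO only wells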); settings: HeLa MMTV-bla, beta-lactamase ratio, agonist, 18 h; stronger effect = higher value; percent of dexamethasone control, DMSO zero
Summary of the method: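 Quantitative HTS using CellSensor MMTV-bla HeLa cells in charcoal/dextran-treated serum; compounds tested up to 92 uM. After 18 h at 37 C, CCF4 dye reported reporter induction.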

[18] = target: Glucocorticoid receptor (Homo sapiens) (UniProt P04150); assay: qHTS assay for small molecule antagonists of glucocorticoid receptor signaling (AID 588533; active = well fitted inhibition curve with a large enough effect in the signal ratio, with a control signal flat, not every such curve was filed as active; the % refers to the signal ratio;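 also: cells stimulated with 2 nM dexamethasone as agonist; % is scaled to controls: 0 for no effect and ±100 for the full control effect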)
Summary of the method: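 Antagonist-mode qHTS: compound titrations added to GRE-bla HeLa cells, then dexamethasone 2 nM final; 18 h, 37 C. CCF4 FRET fluorescence normalized to dexamethasone and DMSO; IC50 from Hill fit.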

[19] = target: Peroxisome proliferator-activated receptor delta (Homo sapiens) (UniProt Q03181); assay: qHTS assay for small molecule agonists of peroxisome proliferator-activated receptor delta signaling (AID 588534; calls by dose curve;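 also: 0% = DMSO basal wells and 100% = positive control agonist at 10 µM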)
Summary of the method: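 Reporter cells were plated and held 5 hrs at 37 C before compounds were added. After 18 hrs at 37 C, CCF4 dye was loaded for 2 hrs at RT and fluorescence measured.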

[20] = qHTS assay for small molecule antagonists of peroxisome proliferator-activated receptor delta signaling (AID 588535; active = well fitted inhibition curve with a large enough effect in the signal ratio, with a control signal flat, not every such curve was filed as active; the % refers to the signal ratio); settings: HEK293T PPARd-UAS-bla, beta-lactamase FRET ratio, 18 h; 460 nm channel
Summary of the method: (§1)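 Cell-based beta-lactamase assay in antagonist mode: 4000 HEK293T PPAR-delta-UAS-bla cells per well, 5 hr preincubation then 18 hr compound incubation at 37 C. IC50 obtained by Hill equation fitting.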

[21] = target: Peroxisome proliferator-activated receptor delta (Homo sapiens) (UniProt Q03181); assay: as above
Summary of the method: as §1

[22] = target: Thyroid hormone receptor beta (Homo sapiens) (UniProt P10828); assay: qHTS assay for small molecule agonists of thyroid hormone receptor beta signaling (AID 588545; calls by dose curve)
Summary of the method: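 Agonist-mode beta-lactamase reporter assay, HEK 293 cells, 2% charcoal/dextran FBS; cells plated 4 hrs, compound 18 hrs at 37 C, CCF4 2 hrs RT. Normalized to 10 nM T3 (100%) and DMSO (0%); Hill fit gives EC50, efficacy.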

[23] = qHTS assay for small molecule antagonists of retinoid X receptor alpha signaling (AID 588546; active = well fitted inhibition curve with a large enough effect in the signal ratio, with a control signal flat, not every such curve was filed as active; the % refers to the signal ratio); settings: HEK293T RXRa-UAS-bla, beta-lactamase ratio, antagonist mode; measured here: W530 green channel, cytotoxicity proxy
Summary of the method: (§2)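 Beta-lactamase reporter inhibition, read as CCF4 fluorescence ratio (ex 405, em 460/530 nm) after 2 h at RT. HEK293T UAS-bla cells, 2500/well, were stimulated with 9-cis-RA at 500 or 100 nM final alongside test compound for 18 h at 37 C.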

[24] = target: Retinoic acid receptor RXR-alpha (Homo sapiens) (UniProt P19793); assay: as above; settings: HEK293T RXRa-UAS-bla, beta-lactamase ratio, antagonist mode
Summary of the method: as §2

[25] = target: Thyroid hormone receptor beta (Homo sapiens) (UniProt P10828); assay: qHTS assay for small molecule antagonists of thyroid hormone receptor beta signaling (AID 588547; active = well fitted inhibition curve with a large enough effect in the signal ratio, with a control signal flat, not every such curve was filed as active; the % refers to the signal ratio); settings: TR-UAS-bla HEK293, beta-lactamase ratio, antagonist mode, 18 h
Summary of the method: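 Inhibition of T3-driven (0.4nM final) beta-lactamase reporter activity was measured over 0.59 nM to 92 uM compound after 18 h at 37 C. The cells were GripTite HEK293 TR-UAS-bla in charcoal/dextran-stripped serum, with CCF4 ratio read-out and IC50 from Hill fits.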

[26] = target: Voltage-gated inwardly rectifying potassium channel KCNH2 (Homo sapiens) (UniProt Q12809); assay: qHTS Assay for Small Molecule Inhibitors of the Human hERG Channel Activity (AID 588834);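 also: potency is read from the fitted curve at half-maximal effect; lower thallium flux fluorescence means stronger hERG block; nearly all actives have a fitted effect of over 50% in size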
Summary of the method: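 U2OS cells BacMam-transduced with hERG, 2000 cells/well, compound ~10 min at 37 °C before stimulation buffer. FluxOR thallium flux fluorescence read kinetically on FDSS; decrease indicates block; AC50 from Hill fits.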

[27] = qHTS assay for small molecule agonists of the antioxidant response element (ARE) signaling pathway (AID 651741; active = well fitted activation curve with a large enough effect in the signal ratio; the % refers to the signal ratio; also: potency is read from the fitted curve at half-maximal effect)
Summary of the method: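 Seeding 2,000 ARE-bla HepG2 cells per well preceded a 5 h incubation at 37 C/5% CO2 and a 16 h compound exposure at 37 C. Beta-lactamase reporter activity was then quantified by fluorescence after 2 h with LiveBLAzer B/G FRET substrate.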

[28] = qHTS assay for small molecule activators of the p53 signaling pathway (AID 651743; active = well fitted activation curve with a large enough effect in the signal ratio, not every such curve was filed as active; the % refers to the signal ratio; also: series mostly up to about 92 µM; % of control where 0% means no effect); settings: HCT-116 p53RE-bla, beta-lactamase FRET ratio, 16 h; activation: stronger effect = higher value
Summary of the method: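 Screen for p53 pathway agonists uses stably transfected p53RE-bla HCT-116 cells, 4,000 per well, treated 16 h at 37 C with compounds in DMSO.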

[29] = qHTS assay for small molecule activators of the nuclear factor-kappa B (NF-kB) signaling pathway (AID 651749; active = well fitted activation curve with a large enough effect in the signal ratio; the % refers to the signal ratio; also: series mostly up to about 77 µM; % of control where 0% means no effect); settings: NF-kB-bla ME-180 cells, beta-lactamase FRET ratio, 16 h; activation: stronger effect = higher value
Summary of the method: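 Stably transfected ME-180 line; NF-kB response element upstream of beta-lactamase. Treatment: compound or DMSO, 16 hr. Detection: fluorescent FRET substrate.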

[30] = qHTS assay for small molecule disruptors of the mitochondrial membrane potential - 1 hr assay (AID 651754; calls by dose curve; also: potency is read from the fitted curve at half-maximal effect; nearly all actives have a fitted effect of over 35% in size)
Summary of the method: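 Steps: seed HepG2 cells and let attach overnight; pin-transfer compound or vehicle; incubate 1 hr at 37C; add Mito-MPS dye for 30 min; read two-channel fluorescence for monomer and aggregate forms.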

[31] = qHTS assay for small molecule disruptors of the mitochondrial membrane potential - 5 hr assay (AID 651755; calls by dose curve; also: potency is read from the fitted curve at half-maximal effect; nearly all actives have a fitted effect of over 40% in size)
Summary of the method: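 HepG2, 2,000 cells/well, overnight attach; cpd or DMSO 5 hr, 37C/5% CO2; Mito-MPS 30 min 37C; fluor 490/535 + 540/590 nm.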

[32] = target: Peroxisome proliferator-activated receptor alpha (Homo sapiens) (UniProt Q07869); assay: qHTS assay for small molecule agonists of the peroxisome proliferator-activated receptor alpha (PPARalpha) signaling pathway (AID 651778); settings: PathHunter PPARalpha complementation, chemiluminescence, 6 h; stronger effect = higher value; also: % of control where 0% means no effect
Summary of the method: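 Chemiluminescence from complemented enzyme reported PPARalpha activation in cells after 6 hr of compound treatment at 37 C. The detection reagent was incubated for 60 min at room temperature, and compounds were scored as agonists.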

[33] = qHTS assay for small molecule antagonists of the retinoid-related orphan receptor gamma (ROR-gamma) signaling pathway - cell viability counter screen (AID 720652; active = well fitted curve in the direction sought with a large enough effect in the repeat runs; an effect the other way counts as inactive or inconclusive)
Summary of the method: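 Cytotoxicity is quantified via intracellular ATP (CellTiter-Glo luminescence) in doxycycline-induced CHO ROR response element-luciferase reporter cells treated with compound for 16 hr at 37 C, 5% CO2.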

[34] = qHTS assay for cell viability of HEK293 cells (AID 743288); settings: ATP luminescence (CellTiter-Glo), 18 h; max response: stronger effect = lower value
Summary of the method: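 Parental HEK293 cells, 2,000 per well, preincubated at least 5 h at 37 C, then exposed to compounds in DMSO for 18 h at 37 C. Viability by CellTiter-Glo ATP luminescence after 30 min at room temperature.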

[35] = qHTS assay for cell viability of the p53RE-bla HCT-116 cell line (AID 743292); also: % is scaled to controls: 0 for no effect and ±100 for the full control effect; nearly all actives have a fitted effect of over 55% in size
Summary of the method: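 In this qHTS counter-screen, metabolically competent p53RE-bla HCT-116 cells were counted via their ATP content. Compounds were applied for 16 h at 37 C and luciferase-coupled luminescence was measured.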

[36] = qHTS for Inhibitors of the Functional Ribonucleoprotein Complex (vRNP) of Lassa (LASV) Arenavirus: LASV Primary Screen - GLuc reporter signal (AID 1347082; calls by dose curve; tested in HEK293 reporter line)
[37] = qHTS for Inhibitors of the Functional Ribonucleoprotein Complex (vRNP) of Lassa (LASV) Arenavirus: Viability assay - alamar blue signal for LASV Primary Screen (AID 1347083; calls by dose curve; tested in HEK293 reporter line; also: series mostly up to about 57 µM; % is scaled to controls: 0 for no effect and ±100 for the full control effect; nearly all actives have a fitted effect of over 80% in size)
[38] = qHTS for Inhibitors of the Functional Ribonucleoprotein Complex (vRNP) of Lymphocytic Choriomeningitis Arenaviruses (LCMV): Viability assay - alamar blue signal for LCMV Primary Screen (AID 1347085; calls by dose curve; tested in HEK293 reporter line; also: series mostly up to about 57 µM; % is scaled to controls: 0 for no effect and ±100 for the full control effect; nearly all actives have a fitted effect of over 80% in size)
[39] = target: Nucleoprotein (Lymphocytic choriomeningitis virus (strain Armstrong)) (UniProt P09992); assay: qHTS for Inhibitors of the Functional Ribonucleoprotein Complex (vRNP) of Lymphocytic Choriomeningitis Arenaviruses (LCMV): LCMV Primary Screen - GLuc reporter signal (AID 1347086; calls by dose curve)

Chain of Thyroid hormone receptor beta (Homo sapiens) (P10828 whole entry, looked up): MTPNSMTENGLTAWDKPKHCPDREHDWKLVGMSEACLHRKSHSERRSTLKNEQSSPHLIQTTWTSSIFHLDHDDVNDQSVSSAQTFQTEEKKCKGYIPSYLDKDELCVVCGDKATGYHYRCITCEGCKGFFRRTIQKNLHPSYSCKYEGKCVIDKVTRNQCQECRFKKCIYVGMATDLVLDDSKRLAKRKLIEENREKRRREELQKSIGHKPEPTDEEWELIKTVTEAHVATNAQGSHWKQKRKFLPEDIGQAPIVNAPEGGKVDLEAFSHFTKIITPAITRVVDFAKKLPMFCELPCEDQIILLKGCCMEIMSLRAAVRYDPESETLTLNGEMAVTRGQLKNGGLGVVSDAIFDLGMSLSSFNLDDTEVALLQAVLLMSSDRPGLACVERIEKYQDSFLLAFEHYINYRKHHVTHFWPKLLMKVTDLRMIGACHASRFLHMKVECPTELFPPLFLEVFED
Chain of Bile acid receptor (Homo sapiens) (Q96RI1 whole entry, looked up): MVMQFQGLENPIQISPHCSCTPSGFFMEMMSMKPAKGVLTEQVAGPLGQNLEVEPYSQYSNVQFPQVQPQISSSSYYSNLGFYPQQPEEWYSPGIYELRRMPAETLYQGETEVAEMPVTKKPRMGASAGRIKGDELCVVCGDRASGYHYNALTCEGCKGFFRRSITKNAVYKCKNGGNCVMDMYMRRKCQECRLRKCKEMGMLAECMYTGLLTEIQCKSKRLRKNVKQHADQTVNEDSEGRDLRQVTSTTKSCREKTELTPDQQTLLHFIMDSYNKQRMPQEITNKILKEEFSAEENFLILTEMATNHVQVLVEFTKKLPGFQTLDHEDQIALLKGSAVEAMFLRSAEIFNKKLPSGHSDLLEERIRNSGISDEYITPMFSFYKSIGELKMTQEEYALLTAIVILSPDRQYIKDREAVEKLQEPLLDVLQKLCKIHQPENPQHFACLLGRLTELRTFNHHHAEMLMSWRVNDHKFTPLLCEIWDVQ
Chain of Glucocorticoid receptor (Homo sapiens) (P04150 whole entry, looked up): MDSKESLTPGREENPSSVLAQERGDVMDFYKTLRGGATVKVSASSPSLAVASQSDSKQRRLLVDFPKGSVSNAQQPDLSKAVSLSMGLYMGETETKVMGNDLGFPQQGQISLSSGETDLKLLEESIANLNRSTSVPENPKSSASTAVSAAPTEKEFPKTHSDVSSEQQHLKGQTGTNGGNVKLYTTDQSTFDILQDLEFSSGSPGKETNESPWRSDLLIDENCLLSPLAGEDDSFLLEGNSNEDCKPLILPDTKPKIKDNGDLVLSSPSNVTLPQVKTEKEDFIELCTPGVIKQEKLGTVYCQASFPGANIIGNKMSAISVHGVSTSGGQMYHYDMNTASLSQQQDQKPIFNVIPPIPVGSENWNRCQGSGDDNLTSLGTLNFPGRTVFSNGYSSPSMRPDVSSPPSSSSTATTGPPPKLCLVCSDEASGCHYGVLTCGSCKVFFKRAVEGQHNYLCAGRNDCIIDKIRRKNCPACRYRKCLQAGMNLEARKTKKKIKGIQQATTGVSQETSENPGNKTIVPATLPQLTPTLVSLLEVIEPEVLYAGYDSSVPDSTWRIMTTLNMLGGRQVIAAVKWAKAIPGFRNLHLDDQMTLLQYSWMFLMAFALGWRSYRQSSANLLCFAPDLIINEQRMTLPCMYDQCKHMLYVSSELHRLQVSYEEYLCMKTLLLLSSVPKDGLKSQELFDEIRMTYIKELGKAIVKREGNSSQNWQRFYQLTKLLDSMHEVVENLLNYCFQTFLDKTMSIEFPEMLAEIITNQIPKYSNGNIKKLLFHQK
Chain of Peroxisome proliferator-activated receptor delta (Homo sapiens) (Q03181 whole entry, looked up): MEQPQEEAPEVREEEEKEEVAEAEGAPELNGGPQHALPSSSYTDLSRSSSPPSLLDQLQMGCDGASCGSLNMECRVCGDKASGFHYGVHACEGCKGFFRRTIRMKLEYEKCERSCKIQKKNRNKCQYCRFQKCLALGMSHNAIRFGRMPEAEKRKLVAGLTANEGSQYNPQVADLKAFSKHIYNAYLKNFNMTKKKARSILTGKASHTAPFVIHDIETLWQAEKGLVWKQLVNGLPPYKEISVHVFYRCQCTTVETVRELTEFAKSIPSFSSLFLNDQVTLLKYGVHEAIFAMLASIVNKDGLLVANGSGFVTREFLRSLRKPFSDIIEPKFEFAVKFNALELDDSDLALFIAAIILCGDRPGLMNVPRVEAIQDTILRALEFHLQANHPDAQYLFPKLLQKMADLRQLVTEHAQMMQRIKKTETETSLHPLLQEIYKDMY
Chain of Peroxisome proliferator-activated receptor alpha (Homo sapiens) (Q07869 whole entry, looked up): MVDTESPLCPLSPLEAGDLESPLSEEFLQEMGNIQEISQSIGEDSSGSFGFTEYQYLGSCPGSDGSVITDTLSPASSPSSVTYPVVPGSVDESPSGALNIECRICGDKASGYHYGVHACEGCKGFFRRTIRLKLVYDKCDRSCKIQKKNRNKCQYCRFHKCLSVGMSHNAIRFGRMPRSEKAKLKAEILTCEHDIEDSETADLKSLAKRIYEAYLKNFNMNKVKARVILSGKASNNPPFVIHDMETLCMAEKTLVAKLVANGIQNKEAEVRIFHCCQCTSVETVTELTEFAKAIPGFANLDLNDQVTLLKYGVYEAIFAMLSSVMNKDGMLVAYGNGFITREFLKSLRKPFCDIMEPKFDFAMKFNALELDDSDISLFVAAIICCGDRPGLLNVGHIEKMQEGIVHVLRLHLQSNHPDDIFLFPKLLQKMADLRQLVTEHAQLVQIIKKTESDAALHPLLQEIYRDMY
Chain of Retinoic acid receptor RXR-alpha (Homo sapiens) (P19793 whole entry, looked up): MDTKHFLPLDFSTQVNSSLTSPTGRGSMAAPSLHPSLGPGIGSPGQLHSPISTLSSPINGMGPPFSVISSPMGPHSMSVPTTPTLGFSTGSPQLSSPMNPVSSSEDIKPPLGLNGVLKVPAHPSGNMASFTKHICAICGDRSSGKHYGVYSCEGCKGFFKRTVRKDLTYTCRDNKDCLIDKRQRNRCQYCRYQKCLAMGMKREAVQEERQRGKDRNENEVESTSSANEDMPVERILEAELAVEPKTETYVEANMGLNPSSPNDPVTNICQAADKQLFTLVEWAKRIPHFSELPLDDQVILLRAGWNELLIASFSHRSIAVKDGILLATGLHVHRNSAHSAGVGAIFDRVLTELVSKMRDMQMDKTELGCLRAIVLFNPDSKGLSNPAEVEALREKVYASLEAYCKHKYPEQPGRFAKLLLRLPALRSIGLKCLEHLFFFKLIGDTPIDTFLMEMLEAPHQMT
Chain of Estrogen receptor (Homo sapiens) (P03372 whole entry, looked up): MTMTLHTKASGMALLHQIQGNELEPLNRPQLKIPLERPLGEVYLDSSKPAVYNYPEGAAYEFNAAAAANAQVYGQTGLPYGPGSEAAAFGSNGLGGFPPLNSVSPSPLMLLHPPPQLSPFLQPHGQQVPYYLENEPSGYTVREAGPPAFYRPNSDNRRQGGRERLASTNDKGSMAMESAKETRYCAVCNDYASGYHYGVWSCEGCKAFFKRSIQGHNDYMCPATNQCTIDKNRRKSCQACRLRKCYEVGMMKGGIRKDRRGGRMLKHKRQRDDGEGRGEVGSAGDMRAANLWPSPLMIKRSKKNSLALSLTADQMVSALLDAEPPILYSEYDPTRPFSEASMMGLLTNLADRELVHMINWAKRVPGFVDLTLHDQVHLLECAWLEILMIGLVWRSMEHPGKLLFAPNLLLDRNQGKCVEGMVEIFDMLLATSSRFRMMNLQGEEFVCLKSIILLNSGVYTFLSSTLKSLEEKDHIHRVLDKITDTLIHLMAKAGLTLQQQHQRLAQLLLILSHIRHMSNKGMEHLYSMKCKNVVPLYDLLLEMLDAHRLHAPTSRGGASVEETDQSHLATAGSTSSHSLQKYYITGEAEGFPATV
Chain of Voltage-gated inwardly rectifying potassium channel KCNH2 (Homo sapiens) (Q12809 whole entry, looked up): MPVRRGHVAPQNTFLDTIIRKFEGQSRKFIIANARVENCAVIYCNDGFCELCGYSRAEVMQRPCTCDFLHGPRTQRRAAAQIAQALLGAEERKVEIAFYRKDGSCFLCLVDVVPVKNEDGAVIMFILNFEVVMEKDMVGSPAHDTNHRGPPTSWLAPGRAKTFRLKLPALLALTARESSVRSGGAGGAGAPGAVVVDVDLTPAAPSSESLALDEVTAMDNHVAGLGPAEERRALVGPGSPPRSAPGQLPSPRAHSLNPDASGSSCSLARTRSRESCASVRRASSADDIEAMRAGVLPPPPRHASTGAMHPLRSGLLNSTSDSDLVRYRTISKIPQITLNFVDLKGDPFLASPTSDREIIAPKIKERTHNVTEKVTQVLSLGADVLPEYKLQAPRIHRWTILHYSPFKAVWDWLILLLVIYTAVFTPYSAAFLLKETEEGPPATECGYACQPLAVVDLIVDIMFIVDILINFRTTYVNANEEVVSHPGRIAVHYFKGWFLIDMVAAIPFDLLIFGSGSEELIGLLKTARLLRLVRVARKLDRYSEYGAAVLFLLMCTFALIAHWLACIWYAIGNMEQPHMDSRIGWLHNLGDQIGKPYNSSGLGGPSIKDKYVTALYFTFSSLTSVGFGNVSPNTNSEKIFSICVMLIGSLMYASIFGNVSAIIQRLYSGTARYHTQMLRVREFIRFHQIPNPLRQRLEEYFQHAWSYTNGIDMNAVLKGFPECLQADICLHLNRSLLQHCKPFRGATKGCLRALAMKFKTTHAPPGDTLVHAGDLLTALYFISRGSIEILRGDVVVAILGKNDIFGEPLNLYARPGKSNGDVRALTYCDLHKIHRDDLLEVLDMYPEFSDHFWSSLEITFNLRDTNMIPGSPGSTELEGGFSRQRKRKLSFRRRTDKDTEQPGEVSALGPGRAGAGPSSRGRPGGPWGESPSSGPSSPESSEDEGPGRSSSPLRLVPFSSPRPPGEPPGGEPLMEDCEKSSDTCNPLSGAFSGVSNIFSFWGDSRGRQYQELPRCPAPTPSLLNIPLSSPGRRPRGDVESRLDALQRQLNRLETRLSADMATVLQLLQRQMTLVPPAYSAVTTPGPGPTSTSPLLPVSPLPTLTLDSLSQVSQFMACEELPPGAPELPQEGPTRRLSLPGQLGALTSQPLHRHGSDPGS

c1ccc(Nc2ccc3ccccc3c2)cc1
41.7% and -2.21%: max response [20]
-7.73% and -2.18%: max response [23]
inactive: outcome [1] | outcome [2] | outcome [3] | Potency [4] | outcome [5] | outcome [6] | outcome [7] | outcome [8] | outcome [9] | outcome [10] | outcome [11] | Potency [12] | outcome [13] | Potency [14] | Potency [15] | activation [16] 5.18% and -0.414% | activation [17] -2.76% and -2.2% | Potency [18] | Potency [19] | outcome [21] | Potency [22] | max response [24] 4.38% and -18.9% | activity change % (negative = inhibition) [25] -6.28% | activation [28] -2.23% and -2.96% | activation [29] 0.513% and 2.05% | max response [32] 18.5% and 8.75% | outcome [33] | max response [34] -12% and -13.2% | outcome [35] | Potency [36] | Potency [37] | Potency [38] | Potency [39]
active: Potency [26] 25.1 µM | Potency [27] 42.2 µM and 54.5 µM | Potency [30] 37.6 µM | Potency [31] 42.2 µM
